This assay concerns the target furin, P09958. Put plainly: furin cleavage Z-score vs untreated control; higher = more cleavage, active = 3.5 or more, inactive = 1 or less, 8 variable residues between constant flanks. In a few lines:
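The cleavage Z-score was derived for purified furin acting on 8-mer peptides held on magnetic beads and fused to a cDNA oligonucleotide. Digests lasted 7.5, 15 or 30 min at 1:10 enzyme:substrate in 50 mM HEPES pH 7.5 with CaCl2 and NaCl. Sequencing counts of released DNA, log-transformed against furin-free reactions, were lowess-adjusted and scaled by median absolute deviation.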

Some of the results follow. The true hit rate is not given.

Chain of furin, P09958 (P09958 whole entry, the tested form may be a part): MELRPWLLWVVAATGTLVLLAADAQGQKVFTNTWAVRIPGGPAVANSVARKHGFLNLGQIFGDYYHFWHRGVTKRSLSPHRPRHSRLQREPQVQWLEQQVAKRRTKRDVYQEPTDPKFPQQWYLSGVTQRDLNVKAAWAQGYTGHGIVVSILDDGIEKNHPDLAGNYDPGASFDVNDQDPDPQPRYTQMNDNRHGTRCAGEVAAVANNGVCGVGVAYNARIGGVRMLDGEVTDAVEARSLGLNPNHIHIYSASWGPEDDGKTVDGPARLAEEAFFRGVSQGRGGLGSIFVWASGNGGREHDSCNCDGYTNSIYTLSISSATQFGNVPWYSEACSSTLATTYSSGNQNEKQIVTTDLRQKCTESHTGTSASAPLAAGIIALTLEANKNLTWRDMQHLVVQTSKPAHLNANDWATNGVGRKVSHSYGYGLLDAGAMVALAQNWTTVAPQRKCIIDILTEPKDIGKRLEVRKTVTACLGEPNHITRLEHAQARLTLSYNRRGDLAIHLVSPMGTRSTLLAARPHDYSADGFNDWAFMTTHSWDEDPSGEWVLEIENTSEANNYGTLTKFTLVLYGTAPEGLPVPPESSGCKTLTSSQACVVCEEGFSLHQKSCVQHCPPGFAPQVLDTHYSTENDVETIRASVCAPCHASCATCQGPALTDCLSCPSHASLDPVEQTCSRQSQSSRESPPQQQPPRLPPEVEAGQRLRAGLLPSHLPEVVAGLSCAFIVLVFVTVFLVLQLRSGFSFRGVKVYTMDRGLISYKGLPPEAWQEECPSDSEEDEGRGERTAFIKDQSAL

B1: HC1033 (peptide)
chain: CAVIAPAVQTAGNASASA
In the case of B1, the “furin cleavage Z-score” value is 0.392 (inactive) (7.5 min), 0.329 (inactive) (15 min) and 0.692 (inactive) (30 min).

B2: HC1221 (peptide)
chain: CAFFTELDGVAGNASASA
On to B2, for which the “furin cleavage Z-score” value runs as follows: (7.5 min) -0.975 (inactive); (15 min) -0.00103 (inactive); (30 min) -0.854 (inactive).

B3: HC2407 (peptide)
chain: CAEVPCHRPFAGNASASA
As to B3, the “furin cleavage Z-score” value reads like this: (7.5 min) -0.191 (inactive); (15 min) 0.106 (inactive); (30 min) 0.623 (inactive).

B4: HC2140 (peptide)
chain: CAECVVCCSMAGNASASA
Regarding B4, the “furin cleavage Z-score” value by setting is: (7.5 min) 0.85 (inactive); (15 min) 1.09; (30 min) -0.883 (inactive).

B5: HC2409 (peptide)
chain: CAEVPCHRPYAGNASASA
In the case of B5, the “furin cleavage Z-score” value is 0.869 (inactive) (7.5 min), -0.249 (inactive) (15 min) and 1.01 (30 min).

B6: HC2220 (peptide)
chain: CAEVVTSCWVAGNASASA
Consider B6, for which the “furin cleavage Z-score” value (7.5 min) was -1.37 (inactive), the “furin cleavage Z-score” value (15 min) was 0.202 (inactive) and the “furin cleavage Z-score” value (30 min) is -0.78 (inactive).

B7: HC2053 (peptide)
chain: CAVVCCSRSYAGNASASA
For B7, the “furin cleavage Z-score” value by setting is: (7.5 min) -1.24 (inactive); (15 min) -0.358 (inactive); (30 min) 0.798 (inactive).

B8: HC2000 (peptide)
chain: CACVCCSMSYAGNASASA
In the case of B8, the “furin cleavage Z-score” value was -0.467 (inactive) (7.5 min), -0.374 (inactive) (15 min) and 0.0175 (inactive) (30 min).

B9: FS-298 (peptide)
chain: CASNQRPKRLAGNASASA
As for B9, the “furin cleavage Z-score” value reads like this: (7.5 min) 5.25 (active); (15 min) 8.19 (active); (30 min) 7.26 (active).

B10: FS-365 (peptide)
chain: CAMKKRTKRLAGNASASA
Turning to B10, the “furin cleavage Z-score” value runs as follows: (7.5 min) 9.31 (active); (15 min) 8.89 (active); (30 min) 7.26 (active).

B11: FS-2861 (peptide)
chain: CAGKKRTVEMAGNASASA
B11: the “furin cleavage Z-score” value by setting is: (7.5 min) -0.948 (inactive); (15 min) 0.0508 (inactive); (30 min) -1.47 (inactive).

B12: HC964 (peptide)
chain: CAMWKCLIRLAGNASASA
For B12, the “furin cleavage Z-score” value runs as follows: (7.5 min) 0.587 (inactive); (15 min) 2.14; (30 min) 2.

B13: FS-322 (peptide)
chain: CAANRRDVRLAGNASASA
As for B13, the “furin cleavage Z-score” value is, setting by setting: (7.5 min) 0.0384 (inactive); (15 min) -1.82 (inactive); (30 min) 1.41.

B14: FS-870 (peptide)
chain: CASPSRTKRLAGNASASA
In the case of B14, the “furin cleavage Z-score” value by setting is: (7.5 min) 7.89 (active); (15 min) 8.76 (active); (30 min) 6.67 (active).

B15: HC2350 (peptide)
chain: CAEVVCHRPSAGNASASA
Consider B15, for which the “furin cleavage Z-score” value runs as follows: (7.5 min) -0.3 (inactive); (15 min) 0.778 (inactive); (30 min) 0.34 (inactive).

B16: HC1808 (peptide)
chain: CADWMEECSQAGNASASA
Turning to B16, the “furin cleavage Z-score” value was 0.73 (inactive) (7.5 min), -0.408 (inactive) (15 min) and -0.438 (inactive) (30 min).

B17: HC2086 (peptide)
chain: CAVVCCSMSMAGNASASA
In the case of B17, the “furin cleavage Z-score” value (7.5 min) was 0.14 (inactive), the “furin cleavage Z-score” value (15 min) is -1.35 (inactive) and the “furin cleavage Z-score” value (30 min) is 0.14 (inactive).

B18: FS-388 (peptide)
chain: CAVTQRSKRAAGNASASA
In the case of B18, the “furin cleavage Z-score” value runs as follows: (7.5 min) 10.4 (active); (15 min) 9.15 (active); (30 min) 7.46 (active).

B19: FS-1496 (peptide)
chain: CATQQRSKRAAGNASASA
In the case of B19, the “furin cleavage Z-score” value by setting is: (7.5 min) 7.63 (active); (15 min) 7.61 (active); (30 min) 6.89 (active).

B20: HC770 (peptide)
chain: CAVPQSFQVAAGNASASA
As for B20, the “furin cleavage Z-score” value was -0.249 (inactive) (7.5 min), -1.95 (inactive) (15 min) and -0.519 (inactive) (30 min).

B21: FS-477 (peptide)
chain: CAPSQRSKRPAGNASASA
For the sequence B21, the “furin cleavage Z-score” value (7.5 min) was -0.582 (inactive), the “furin cleavage Z-score” value (15 min) is 0.273 (inactive) and the “furin cleavage Z-score” value (30 min) was -0.55 (inactive).

B22: FS-1530 (peptide)
chain: CAGWLRSKKAAGNASASA
B22: the “furin cleavage Z-score” value is -0.625 (inactive) (7.5 min), -0.994 (inactive) (15 min) and -0.39 (inactive) (30 min).

B23: FS-248 (peptide)
chain: CAHPQRSKKAAGNASASA
Turning to B23, the “furin cleavage Z-score” value was -0.0765 (inactive) (7.5 min), 0.432 (inactive) (15 min) and 1.4 (30 min).

B24: HC1447 (peptide)
chain: CAGRKPARLIAGNASASA
Regarding B24, the “furin cleavage Z-score” value was -1.48 (inactive) (7.5 min), -1.33 (inactive) (15 min) and -0.697 (inactive) (30 min).

B25: FS-835 (peptide)
chain: CAPAGRISRSAGNASASA
As for B25, the “furin cleavage Z-score” value is, setting by setting: (7.5 min) 6.15 (active); (15 min) 10.5 (active); (30 min) 8.23 (active).

B26: FS-2026 (peptide)
chain: CARHVRSYNHAGNASASA
B26: the “furin cleavage Z-score” value by setting is: (7.5 min) 0.349 (inactive); (15 min) 0.971 (inactive); (30 min) 3.01.

B27: FS-708 (peptide)
chain: CARHVRISRSAGNASASA
Consider B27, for which the “furin cleavage Z-score” value was 10.5 (active) (7.5 min), 10.5 (active) (15 min) and 7.87 (active) (30 min).

B28: HC229 (peptide)
chain: CAIPLVGAPLAGNASASA
Take B28: the “furin cleavage Z-score” value was -1.25 (inactive) (7.5 min), -1.1 (inactive) (15 min) and -0.498 (inactive) (30 min).

The values are drawn from the supplement of paper PMC3545927.
